Holding throughout (test): DAPPL (digital affinity profiling via proximity ligation, sequencing); 10 mM Tris-HCl pH 7.5, 50 mM NaCl, 1 mM DTT, 4% glycerol, room temperature, 30 min; GST-TFs on glutathione beads, 16-mer random dsDNA library, 0.1% formaldehyde crosslink after washing; high values mean tight binding
One assay addresses T1, FLI1 (Homo sapiens, UniProt Q01543 1-452).
T1 sequence: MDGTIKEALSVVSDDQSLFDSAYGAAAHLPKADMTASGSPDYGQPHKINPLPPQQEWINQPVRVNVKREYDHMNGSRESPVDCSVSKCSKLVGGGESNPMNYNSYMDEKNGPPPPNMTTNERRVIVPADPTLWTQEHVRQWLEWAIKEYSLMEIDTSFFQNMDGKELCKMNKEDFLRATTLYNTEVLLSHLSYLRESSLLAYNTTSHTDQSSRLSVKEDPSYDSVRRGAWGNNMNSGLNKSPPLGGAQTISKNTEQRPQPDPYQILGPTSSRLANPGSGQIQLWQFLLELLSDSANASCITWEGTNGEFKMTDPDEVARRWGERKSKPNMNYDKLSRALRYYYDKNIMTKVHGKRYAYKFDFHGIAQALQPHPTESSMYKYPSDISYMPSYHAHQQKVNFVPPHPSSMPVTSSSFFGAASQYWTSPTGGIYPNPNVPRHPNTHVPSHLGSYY
Conditions: protein: recombinant; tags: N-terminal GST; dsDNA, one strand shown. Put shortly: (§1)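 After expression in yeast as GST fusions, human transcription factors were bound to glutathione beads, DNA-barcoded and mixed with a tag-only sample. The pools were incubated with 200 nmole of a 16-mer random double-stranded DNA library in Tris/NaCl/DTT/glycerol buffer (30 min, room temperature), washed and crosslinked with 0.1% formaldehyde. Proximity ligation with BsaI/T4 ligase ran for 1 h at 37 °C, before PCR amplification and sequencing on an Illumina NextSeq500. Binding signal is a hexamer's read frequency for a factor divided by its frequency for the tag-only sample.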

The next assay deals with T2, ELK1 (Homo sapiens, UniProt P19419 1-428).
T2 sequence: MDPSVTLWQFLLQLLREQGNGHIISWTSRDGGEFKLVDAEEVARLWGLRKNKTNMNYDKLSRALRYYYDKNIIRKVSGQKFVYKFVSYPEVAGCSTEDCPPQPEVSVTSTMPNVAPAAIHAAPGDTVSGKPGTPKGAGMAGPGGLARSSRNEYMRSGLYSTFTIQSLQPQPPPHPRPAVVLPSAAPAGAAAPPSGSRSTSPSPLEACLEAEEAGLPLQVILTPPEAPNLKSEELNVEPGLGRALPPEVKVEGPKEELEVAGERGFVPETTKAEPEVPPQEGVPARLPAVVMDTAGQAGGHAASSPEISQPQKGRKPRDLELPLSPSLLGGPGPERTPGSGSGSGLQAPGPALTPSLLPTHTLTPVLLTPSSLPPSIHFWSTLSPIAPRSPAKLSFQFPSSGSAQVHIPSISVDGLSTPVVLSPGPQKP
Conditions: protein: recombinant; tags: N-terminal GST; dsDNA, one strand shown. Summed up:
as §1

The target in another assay is T3, GABPA (Homo sapiens, UniProt Q06546 1-454).
T3 sequence: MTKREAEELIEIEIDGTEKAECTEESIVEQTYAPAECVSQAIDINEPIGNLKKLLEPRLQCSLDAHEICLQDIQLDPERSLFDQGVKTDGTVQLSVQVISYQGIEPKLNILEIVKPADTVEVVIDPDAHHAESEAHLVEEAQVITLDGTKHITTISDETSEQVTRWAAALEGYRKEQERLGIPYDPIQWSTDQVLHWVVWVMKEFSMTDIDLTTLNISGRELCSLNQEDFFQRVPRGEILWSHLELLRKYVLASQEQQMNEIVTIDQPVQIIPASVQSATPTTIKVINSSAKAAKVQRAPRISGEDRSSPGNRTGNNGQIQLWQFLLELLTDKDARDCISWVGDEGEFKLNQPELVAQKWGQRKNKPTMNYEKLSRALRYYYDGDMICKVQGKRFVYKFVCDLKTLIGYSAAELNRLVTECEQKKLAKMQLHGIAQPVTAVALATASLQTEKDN
The note with it: protein: recombinant; tags: N-terminal GST; dsDNA, one strand shown. Put shortly: as §1

The target in a further assay is T4, ERG (Homo sapiens, UniProt P11308 1-479).
T4 sequence: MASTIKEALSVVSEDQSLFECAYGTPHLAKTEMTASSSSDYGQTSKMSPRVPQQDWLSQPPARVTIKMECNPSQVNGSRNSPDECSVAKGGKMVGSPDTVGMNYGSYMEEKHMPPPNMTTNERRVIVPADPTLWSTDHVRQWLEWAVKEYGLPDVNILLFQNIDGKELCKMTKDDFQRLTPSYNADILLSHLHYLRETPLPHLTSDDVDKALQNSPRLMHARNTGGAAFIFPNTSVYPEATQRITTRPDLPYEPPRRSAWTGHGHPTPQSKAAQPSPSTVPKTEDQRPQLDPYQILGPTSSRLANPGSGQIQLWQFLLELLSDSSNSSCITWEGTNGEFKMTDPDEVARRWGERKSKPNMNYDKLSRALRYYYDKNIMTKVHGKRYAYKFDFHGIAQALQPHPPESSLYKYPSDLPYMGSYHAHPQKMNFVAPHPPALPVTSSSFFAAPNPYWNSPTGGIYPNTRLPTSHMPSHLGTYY
Conditions: protein: recombinant; tags: N-terminal GST; dsDNA, one strand shown. Put shortly: as §1

The target of a further assay is ELF1 (Homo sapiens, UniProt P32519 1-619). Conditions: protein: recombinant; tags: N-terminal GST; dsDNA, one strand shown. Put shortly: as §1
ELF1, sequence (P32519 whole entry): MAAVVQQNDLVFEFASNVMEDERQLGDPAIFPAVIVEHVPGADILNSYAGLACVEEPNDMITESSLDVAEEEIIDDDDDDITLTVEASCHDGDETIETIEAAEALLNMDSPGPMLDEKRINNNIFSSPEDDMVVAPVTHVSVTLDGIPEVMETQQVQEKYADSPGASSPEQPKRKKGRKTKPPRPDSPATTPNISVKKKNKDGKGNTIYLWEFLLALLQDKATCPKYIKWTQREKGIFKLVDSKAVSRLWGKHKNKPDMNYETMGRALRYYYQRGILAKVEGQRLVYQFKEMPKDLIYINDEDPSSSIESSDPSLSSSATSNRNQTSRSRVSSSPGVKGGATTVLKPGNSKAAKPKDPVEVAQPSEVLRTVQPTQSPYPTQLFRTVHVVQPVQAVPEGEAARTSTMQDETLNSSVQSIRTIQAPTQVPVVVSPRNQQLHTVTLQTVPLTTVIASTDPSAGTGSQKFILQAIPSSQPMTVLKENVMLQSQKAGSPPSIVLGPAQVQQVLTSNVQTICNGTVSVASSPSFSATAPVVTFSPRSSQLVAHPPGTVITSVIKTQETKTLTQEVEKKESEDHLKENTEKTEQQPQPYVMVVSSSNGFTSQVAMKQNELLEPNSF
A further assay deals with T5, EHF (Homo sapiens, UniProt Q9NZC4 1-300).
T5 sequence: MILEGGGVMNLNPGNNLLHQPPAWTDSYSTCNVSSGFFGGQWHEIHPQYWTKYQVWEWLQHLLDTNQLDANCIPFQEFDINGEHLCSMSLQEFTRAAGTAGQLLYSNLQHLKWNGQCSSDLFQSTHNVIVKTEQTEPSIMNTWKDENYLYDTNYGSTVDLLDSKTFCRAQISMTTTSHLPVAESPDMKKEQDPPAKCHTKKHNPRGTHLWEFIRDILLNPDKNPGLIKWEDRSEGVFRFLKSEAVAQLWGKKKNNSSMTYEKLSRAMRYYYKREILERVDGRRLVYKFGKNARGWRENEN
The note with it: protein: recombinant; tags: N-terminal GST; dsDNA, one strand shown. Summed up: as §1

The next assay concerns the target SPI1 (Homo sapiens, UniProt P17947 1-270). The note with it: protein: recombinant; tags: N-terminal GST; dsDNA, one strand shown. Summed up: as §1
In another assay the target is SPIB (Homo sapiens, UniProt Q01892 1-262). The note with it: protein: recombinant; tags: N-terminal GST; dsDNA, one strand shown. Put shortly: as §1
SPIB, sequence (Q01892 whole entry): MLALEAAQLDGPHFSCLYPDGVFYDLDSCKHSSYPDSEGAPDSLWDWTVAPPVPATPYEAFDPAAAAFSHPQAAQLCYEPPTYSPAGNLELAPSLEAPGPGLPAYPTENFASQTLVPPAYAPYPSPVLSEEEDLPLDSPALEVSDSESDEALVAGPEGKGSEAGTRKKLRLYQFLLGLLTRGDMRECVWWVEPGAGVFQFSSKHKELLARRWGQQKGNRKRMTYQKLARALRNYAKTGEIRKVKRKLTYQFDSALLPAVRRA
Another assay addresses T6, ELK3 (Homo sapiens, UniProt P41970 1-407).
T6 sequence: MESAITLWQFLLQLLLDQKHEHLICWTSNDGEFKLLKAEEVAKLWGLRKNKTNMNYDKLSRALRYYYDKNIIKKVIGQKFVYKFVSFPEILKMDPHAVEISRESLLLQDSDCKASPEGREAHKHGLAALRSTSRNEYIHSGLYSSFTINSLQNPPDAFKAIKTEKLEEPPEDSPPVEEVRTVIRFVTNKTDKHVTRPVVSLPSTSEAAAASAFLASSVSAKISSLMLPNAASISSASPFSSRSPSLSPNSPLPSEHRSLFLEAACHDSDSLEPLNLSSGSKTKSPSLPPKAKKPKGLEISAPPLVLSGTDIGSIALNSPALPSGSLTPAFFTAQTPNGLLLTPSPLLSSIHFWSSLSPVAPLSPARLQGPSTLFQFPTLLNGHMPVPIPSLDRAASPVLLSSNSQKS
Conditions: protein: recombinant; tags: N-terminal GST; dsDNA, one strand shown. Put shortly: as §1

In another assay the target is T7, FEV (Homo sapiens, UniProt Q99581 1-238).
T7 sequence: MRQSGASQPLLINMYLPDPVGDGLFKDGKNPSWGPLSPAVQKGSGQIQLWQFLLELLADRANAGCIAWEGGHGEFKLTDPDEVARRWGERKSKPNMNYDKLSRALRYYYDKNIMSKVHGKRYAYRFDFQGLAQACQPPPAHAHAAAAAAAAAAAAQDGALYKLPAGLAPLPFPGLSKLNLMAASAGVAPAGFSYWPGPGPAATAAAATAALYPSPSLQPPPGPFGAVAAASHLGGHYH
Conditions: protein: recombinant; tags: N-terminal GST; dsDNA, one strand shown. Summed up:
as §1

The next assay addresses ETV5 (Homo sapiens, UniProt P41161 1-510). Conditions: protein: recombinant; tags: N-terminal GST; dsDNA, one strand shown. Put shortly: as §1
A further assay concerns the target HSF1 (Homo sapiens, UniProt Q00613 1-529). The note with it: protein: recombinant; tags: N-terminal GST; chain copies: 3; dsDNA, one strand shown. Summed up:
as §1

Another assay has as its target T8, SPIC (Homo sapiens, UniProt Q8N5J4 1-248).
T8 sequence: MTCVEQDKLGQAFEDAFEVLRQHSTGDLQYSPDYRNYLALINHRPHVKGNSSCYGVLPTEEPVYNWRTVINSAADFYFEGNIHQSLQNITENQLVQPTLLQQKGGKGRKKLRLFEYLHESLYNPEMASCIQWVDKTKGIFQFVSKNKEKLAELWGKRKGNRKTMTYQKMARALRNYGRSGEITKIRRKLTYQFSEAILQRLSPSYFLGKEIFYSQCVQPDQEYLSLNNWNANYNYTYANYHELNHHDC
Conditions: protein: recombinant; tags: N-terminal GST; dsDNA, one strand shown. Put shortly: as §1

The next assay concerns the target ELF4 (Homo sapiens, UniProt Q99607 1-663). Conditions: protein: recombinant; tags: N-terminal GST; dsDNA, one strand shown. Put shortly: as §1
The target in another assay is T9, ELK4 (Homo sapiens, UniProt P28324-2 1-405).
T9 sequence: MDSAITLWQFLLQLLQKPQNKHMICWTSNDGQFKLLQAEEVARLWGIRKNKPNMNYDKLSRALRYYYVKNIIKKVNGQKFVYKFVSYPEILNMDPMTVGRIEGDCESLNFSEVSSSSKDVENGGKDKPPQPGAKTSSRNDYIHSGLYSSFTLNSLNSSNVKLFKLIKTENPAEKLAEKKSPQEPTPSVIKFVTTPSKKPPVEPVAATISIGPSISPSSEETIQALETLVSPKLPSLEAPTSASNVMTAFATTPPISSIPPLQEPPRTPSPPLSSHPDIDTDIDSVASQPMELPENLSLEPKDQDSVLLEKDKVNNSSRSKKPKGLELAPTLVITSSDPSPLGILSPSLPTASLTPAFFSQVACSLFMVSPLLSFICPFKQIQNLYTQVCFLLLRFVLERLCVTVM
The note with it: protein: recombinant; tags: N-terminal GST; dsDNA, one strand shown. Put shortly: as §1

A further assay has as its target T10, ETV2 (Homo sapiens, UniProt O00321 1-342).
T10 sequence: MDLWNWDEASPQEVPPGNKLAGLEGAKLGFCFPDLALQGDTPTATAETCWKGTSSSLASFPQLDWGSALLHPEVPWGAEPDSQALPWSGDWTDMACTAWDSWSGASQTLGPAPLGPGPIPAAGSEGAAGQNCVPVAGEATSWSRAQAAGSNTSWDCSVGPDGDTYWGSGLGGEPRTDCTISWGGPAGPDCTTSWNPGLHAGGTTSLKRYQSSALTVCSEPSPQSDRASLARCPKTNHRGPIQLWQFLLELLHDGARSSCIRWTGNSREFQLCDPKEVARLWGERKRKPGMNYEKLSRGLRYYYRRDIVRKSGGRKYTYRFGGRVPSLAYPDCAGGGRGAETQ
Conditions: protein: recombinant; tags: N-terminal GST; dsDNA, one strand shown. Put shortly:
as §1

The target in the next assay is T11, ELF3 (Homo sapiens, UniProt P78545 1-371).
T11 sequence: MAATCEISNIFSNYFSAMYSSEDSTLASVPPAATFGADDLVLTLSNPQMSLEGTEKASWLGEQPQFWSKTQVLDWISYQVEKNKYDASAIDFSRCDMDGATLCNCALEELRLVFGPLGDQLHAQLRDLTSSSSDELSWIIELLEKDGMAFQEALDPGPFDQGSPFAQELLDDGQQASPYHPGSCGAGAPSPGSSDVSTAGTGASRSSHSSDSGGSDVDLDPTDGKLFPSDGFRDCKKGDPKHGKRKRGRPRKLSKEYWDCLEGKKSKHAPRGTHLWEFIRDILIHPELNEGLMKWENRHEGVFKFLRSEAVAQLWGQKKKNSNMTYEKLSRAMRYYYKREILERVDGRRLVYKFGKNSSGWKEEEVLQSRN
Conditions: protein: recombinant; tags: N-terminal GST; dsDNA, one strand shown. Summed up: as §1

In another assay the target is ETV1 (Homo sapiens, UniProt P50549 1-477). Conditions: protein: recombinant; tags: N-terminal GST; dsDNA, one strand shown. Summed up:
as §1

ETV1, sequence (P50549 whole entry): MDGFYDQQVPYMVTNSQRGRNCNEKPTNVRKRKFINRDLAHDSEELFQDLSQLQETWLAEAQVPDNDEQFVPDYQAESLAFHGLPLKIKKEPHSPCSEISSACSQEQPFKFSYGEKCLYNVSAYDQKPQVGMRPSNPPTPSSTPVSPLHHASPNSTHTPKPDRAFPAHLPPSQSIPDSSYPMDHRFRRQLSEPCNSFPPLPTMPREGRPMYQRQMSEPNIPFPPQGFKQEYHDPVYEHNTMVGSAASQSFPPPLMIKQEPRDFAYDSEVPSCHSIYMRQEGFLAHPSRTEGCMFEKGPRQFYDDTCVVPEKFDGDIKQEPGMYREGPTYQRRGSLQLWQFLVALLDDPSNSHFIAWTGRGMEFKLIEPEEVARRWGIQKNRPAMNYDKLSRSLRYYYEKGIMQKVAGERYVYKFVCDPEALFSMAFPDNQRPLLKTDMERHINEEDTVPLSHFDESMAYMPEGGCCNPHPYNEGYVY
ETV5, sequence (P41161 whole entry): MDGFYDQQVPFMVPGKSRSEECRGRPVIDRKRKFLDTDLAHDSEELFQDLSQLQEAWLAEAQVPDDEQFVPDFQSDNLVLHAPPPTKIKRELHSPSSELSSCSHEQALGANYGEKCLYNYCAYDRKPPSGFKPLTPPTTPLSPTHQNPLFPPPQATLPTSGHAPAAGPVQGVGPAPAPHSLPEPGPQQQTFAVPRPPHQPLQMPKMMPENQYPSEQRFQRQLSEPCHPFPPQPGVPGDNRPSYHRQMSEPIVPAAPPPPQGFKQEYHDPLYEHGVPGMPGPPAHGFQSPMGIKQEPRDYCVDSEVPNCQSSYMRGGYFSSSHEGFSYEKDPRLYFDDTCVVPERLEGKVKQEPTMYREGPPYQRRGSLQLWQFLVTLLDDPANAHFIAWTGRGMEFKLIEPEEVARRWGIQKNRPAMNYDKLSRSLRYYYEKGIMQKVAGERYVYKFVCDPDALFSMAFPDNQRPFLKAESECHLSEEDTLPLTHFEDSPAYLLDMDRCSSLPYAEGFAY
ELF4, sequence (Q99607 whole entry): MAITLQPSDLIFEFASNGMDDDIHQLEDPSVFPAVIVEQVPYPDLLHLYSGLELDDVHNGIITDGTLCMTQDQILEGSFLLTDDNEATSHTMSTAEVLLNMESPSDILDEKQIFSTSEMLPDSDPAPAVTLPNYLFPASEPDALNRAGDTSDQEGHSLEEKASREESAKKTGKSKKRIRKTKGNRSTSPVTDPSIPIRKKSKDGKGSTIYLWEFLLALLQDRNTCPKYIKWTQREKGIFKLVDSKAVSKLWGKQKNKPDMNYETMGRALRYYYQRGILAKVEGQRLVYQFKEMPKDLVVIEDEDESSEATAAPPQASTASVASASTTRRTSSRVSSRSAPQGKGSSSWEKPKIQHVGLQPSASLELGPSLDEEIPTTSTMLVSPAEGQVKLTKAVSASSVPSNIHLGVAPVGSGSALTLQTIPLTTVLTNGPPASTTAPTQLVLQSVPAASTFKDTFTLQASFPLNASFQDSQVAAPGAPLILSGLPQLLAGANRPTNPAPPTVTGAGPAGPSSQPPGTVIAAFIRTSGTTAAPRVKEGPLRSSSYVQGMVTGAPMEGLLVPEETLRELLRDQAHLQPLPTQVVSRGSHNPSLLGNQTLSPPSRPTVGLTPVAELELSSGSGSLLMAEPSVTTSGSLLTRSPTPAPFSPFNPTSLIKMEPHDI
HSF1, sequence (Q00613 whole entry): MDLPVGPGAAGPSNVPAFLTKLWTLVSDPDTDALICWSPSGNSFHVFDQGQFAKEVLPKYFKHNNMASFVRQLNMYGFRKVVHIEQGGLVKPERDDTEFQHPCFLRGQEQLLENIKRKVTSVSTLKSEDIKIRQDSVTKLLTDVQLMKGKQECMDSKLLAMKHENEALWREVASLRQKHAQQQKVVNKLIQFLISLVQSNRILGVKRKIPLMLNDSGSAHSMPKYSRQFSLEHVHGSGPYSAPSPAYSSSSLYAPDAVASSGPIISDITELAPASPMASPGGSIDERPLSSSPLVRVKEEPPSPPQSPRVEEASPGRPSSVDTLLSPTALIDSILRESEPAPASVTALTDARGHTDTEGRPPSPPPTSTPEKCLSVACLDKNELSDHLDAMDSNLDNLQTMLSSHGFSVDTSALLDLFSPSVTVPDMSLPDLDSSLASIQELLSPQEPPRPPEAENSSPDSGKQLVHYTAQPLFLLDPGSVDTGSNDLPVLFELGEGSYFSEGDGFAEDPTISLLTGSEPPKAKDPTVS

As to AGTTTC, the binding signal with FLI1 was 1.23 fold enrichment (6-mer frequency, TF over GST control); with ELK1 it was 1.28 fold enrichment (6-mer frequency, TF over GST control); with GABPA, 1.29 fold enrichment (6-mer frequency, TF over GST control); with ERG, 1.3 fold enrichment (6-mer frequency, TF over GST control); in the assay with ELF1, 1.27 fold enrichment (6-mer frequency, TF over GST control); with EHF, 1.34 fold enrichment (6-mer frequency, TF over GST control). The binding signal was 1.22 fold enrichment (6-mer frequency, TF over GST control) in the assay with SPI1; 1.24 fold enrichment (6-mer frequency, TF over GST control) with SPIB; 1.46 fold enrichment (6-mer frequency, TF over GST control) in the assay with ELK3; 1.23 fold enrichment (6-mer frequency, TF over GST control) with FEV; 1.33 fold enrichment (6-mer frequency, TF over GST control) with ETV5; 1.38 fold enrichment (6-mer frequency, TF over GST control) in the assay with HSF1. Besides, the binding signal with SPIC was 1.16 fold enrichment (6-mer frequency, TF over GST control); in the assay with ELF4 it was 1.2 fold enrichment (6-mer frequency, TF over GST control); with ELK4, 1.13 fold enrichment (6-mer frequency, TF over GST control); with ETV2, 1.21 fold enrichment (6-mer frequency, TF over GST control); with ELF3, 1.14 fold enrichment (6-mer frequency, TF over GST control); in the assay with ETV1, 1.29 fold enrichment (6-mer frequency, TF over GST control).

The values are drawn from article PMC7862700, “An all-to-all approach to the identification of sequence-specific readers for epigenetic DNA modifications on cytosine”.
